The record followed here is PubChem BioAssay.

Test [1] concerns the target Tumor necrosis factor receptor superfamily member 10B (Homo sapiens) (UniProt O14763). Put plainly: viability loss of caspase-8 NB7 cells with TRAIL – with/without TRAIL, luminescence panel, confirmation (AID 651596). The following applies: NB7 neuroblastoma + caspase-8, TRAIL sensitization, NB7 Caspase-8, with TRAIL, mean of runs, at 10 µM, stronger effect = higher value.
Test in test [2]: as above
The following applies: NB7 neuroblastoma + caspase-8, without TRAIL, NB7 Caspase-8, without TRAIL, mean of runs, at 10 µM.

Chain of Tumor necrosis factor receptor superfamily member 10B (Homo sapiens) (O14763 whole entry, looked up): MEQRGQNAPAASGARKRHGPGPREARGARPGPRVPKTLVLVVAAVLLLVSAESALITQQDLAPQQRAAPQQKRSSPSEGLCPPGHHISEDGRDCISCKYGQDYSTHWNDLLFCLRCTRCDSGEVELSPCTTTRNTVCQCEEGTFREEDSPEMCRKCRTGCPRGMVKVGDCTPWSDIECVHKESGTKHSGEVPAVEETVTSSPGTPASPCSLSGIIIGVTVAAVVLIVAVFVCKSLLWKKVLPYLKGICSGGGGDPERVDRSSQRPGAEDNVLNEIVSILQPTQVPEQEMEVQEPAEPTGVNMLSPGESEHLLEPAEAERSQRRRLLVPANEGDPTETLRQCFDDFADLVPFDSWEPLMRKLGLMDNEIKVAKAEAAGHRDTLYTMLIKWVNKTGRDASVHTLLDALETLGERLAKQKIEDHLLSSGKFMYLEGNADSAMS

As for `O=C(C[C@H]1C/C=C\C[C@@H](NC(=O)OCC2c3ccccc3-c3ccccc32)C(=O)O[C@@H](c2ccccc2)CNC1=O)N[C@H](CO)Cc1ccccc1`, the activity in test [1] was determined as 64.2%; in test [2] it was 43.2%.
`CCOC(=O)CSc1nc2cc(OC)ccc2cc1C#N`: the activity in test [1] was determined as 74.7%; in test [2], 80.4%.
With `CCN1CCCC1CNC(=O)c1ccc2c(c1)NC(=O)/C(=C\c1ccc(C)cc1)S2` (stereo not drawn), the activity in test [1] amounted to 89.7%; in test [2], 98.9%.
The corresponding values for `COc1ccc(-c2cc(C(=O)OCC(=O)N3CCOCC3)c3ccccc3n2)cc1` are 36.6% and 49.6%.
Taken in the same sequence, the figures for `N#Cc1c(NC(=O)c2ccccc2)sc2c1CCCCC2` were 46.5% and 49.6%.
Take `C/C(=N\Nc1cccc2cccnc12)c1ccccn1`: the activity was 69.8% in test [1] and 59.6% in test [2].
Taken in the same sequence, the figures for `c1ccc(-c2ccc(-c3cn4c(n3)CCC4)cc2)cc1` were 62.8% and 67.6%.
`COc1ccc(C(=O)Nc2ccc3c(c2)OCCO3)cc1`: the activity in test [1] turned out to be 77.6%; in test [2], 70%.
Taken in the same sequence, the figures for `O=C(Nc1nnc(SCC(=O)N2CCOCC2)s1)c1ccccc1` were 80% and 77.4%.
With `COc1ccc(-c2cc3ccccc3c(=O)o2)cc1`, the activity was found to be 49.4% in test [1] and 56.6% in test [2].
Taken in the same sequence, the figures for `COc1ccc(/C=N/Nc2cc(OC)ncn2)cc1` were 53.9% and 40.8%.
Taken in the same sequence, the figures for `C/C(=N\NC(=O)c1ccc(O)cc1)c1cccc(NC(=O)c2ccccc2C)c1` were 59.9% and 61.3%.
On to `Cc1ccc2nc(-c3ccc(NC(=O)COC(=O)c4ccco4)cc3)sc2c1`, for which the activity in test [1] was 73.4%; in test [2], 74.6%.
In the case of `O=C(Cn1ncc(Cl)c(Cl)c1=O)c1ccc2c(c1)OCCO2`, the activity in test [1] amounted to 39.7%; in test [2], 76%.
The corresponding values for `CCCCn1c(SCC(=O)Nc2nnc(CC)s2)nc2c1c(=O)n(C)c(=O)n2C` are 68% and 70.1%.
As to `CCOC(=O)c1cc([N+](=O)[O-])cc([N+](=O)[O-])c1Sc1ncnc2nc[nH]c12`, the activity stood at 51.5% in test [1] and 71.2% in test [2].
For `Cc1occc1C(=O)O/N=C(\N)c1ccccc1`, the activity in test [1] worked out at 89.7%; in test [2], 92.8%.
Taken in the same sequence, the figures for `COc1ccc2nc(Nc3nc(-c4cc5ccccc5oc4=O)cs3)sc2c1` were 50.4% and 47.4%.
Taken in the same sequence, the figures for `CCCCCCN(C(=O)CCl)c1ccccc1` were 98.8% and 99.2%.
Taken in the same sequence, the figures for `Cc1ccsc1/C=C/c1ccc2ccccc2n1` were 42.2% and 30.9%.
As to `O=C(O)c1ccc(N/N=C/c2cc3cc4c(cc3nc2Cl)OCCO4)cc1`, the activity stood at 96.3% in test [1] and 95.3% in test [2].
On to `COc1cccc2oc3ccc(C#Cc4ccccn4)cc3c(=O)c12`, for which the activity in test [1] came to 71.8%; in test [2], 87.5%.
Take `C/C(=N\NC(=O)c1ccc2c(c1)OCO2)c1ccco1`: the activity in test [1] was 53.5%; in test [2], 57.3%.
With `COc1ccccc1N1CCN(c2ccc(-c3ccccc3)nn2)CC1`, the activity in test [1] turned out to be 80.9%; in test [2], 86.2%.
Taken in the same sequence, the figures for `O=C(N/N=C/c1cccc(NC(=O)c2ccc(Cl)cc2)c1)c1ccc(O)cc1` were 58.4% and 42%.
The corresponding values for `CCN1CCN(c2ccc(S(=O)(=O)N3CCCCC3)cc2NC(=O)c2ccc([N+](=O)[O-])o2)CC1` are 59.8% and 61.9%.
The corresponding values for `Cc1ccc(-n2cc(C(=O)c3ccccc3O)cn2)cc1` are 52% and 38.6%.
`Cc1cccc(/C(N)=N/OC(=O)c2ccoc2C)c1`: the activity in test [1] was determined as 90.8%; in test [2], 91.8%.
Taken in the same sequence, the figures for `O=C(Nc1cccc(O)c1)c1noc2c1CCc1ccccc1-2` were 76.6% and 67.1%.
As for `COc1ccc(C(=O)Nc2ccc(C)cn2)c(OC)c1`, the activity in test [1] came to 95.3%; in test [2], 95.2%.
As for `COc1ccc(Oc2c(Cl)cnn(-c3ccccc3)c2=O)cc1`, the activity in test [1] came out at 98.4%; in test [2] it was 94.4%.
Take `O=C(N/N=C/c1ccc(-c2cccc(C(F)(F)F)c2)o1)c1cccc(F)c1`: the activity in test [1] is 62.7%; in test [2], 50.6%.
Turning to `O=C(Oc1c(CN2CCOCC2)cc(Cl)c2cccnc12)c1ccccc1Br`, the activity in test [1] worked out at 53.5%; in test [2], 52.8%.
Taken in the same sequence, the figures for `C=C1C(=O)OC2C=C(CO)C3OC3C3OC3(C)CC(OC(=O)/C(=C/C)COC(C)=O)C12` (stereo not drawn) were 70.1% and 81%.
As for `Cc1ccc(-n2nnc(-c3nccn3C)n2)cc1`, the activity in test [1] turned out to be 74.7%; in test [2], 77.1%.
`Cc1nc(NCC2CCCO2)nc2c1C(=O)CC(C)C2` (stereo not drawn): the activity was found to be 33% in test [1] and 40.6% in test [2].
The corresponding values for `CC(C)c1ccc(C(=O)Nc2cccnc2)cc1` are 57.1% and 56.2%.
Taken in the same sequence, the figures for `Cn1sc(NC(=O)c2ccc(Cl)cc2)nc1=O` were 68.4% and 67%.
`CC/C(=N\NC(=O)c1csc(C)c1C)c1cccs1`: the activity in test [1] was 57.8%; in test [2] it was 55.5%.
Turning to `Cc1ccc(-c2nc(NC(=O)c3nn(C)cc3[N+](=O)[O-])sc2C)cc1C`, the activity came out at 98.1% in test [1] and 99.1% in test [2].
As for `Cc1ccnc(NC(=O)/C=C/c2cccs2)c1`, the activity in test [1] was determined as 84.1%; in test [2], 81.5%.
With `Cc1ccc(-c2nnc(NC(=O)c3ccco3)o2)c(C)c1`, the activity was 70.7% in test [1] and 58.6% in test [2].
Taken in the same sequence, the figures for `CCCCn1c(NS(=O)(=O)c2ccc(C)cc2)c(S(=O)(=O)c2ccccc2)c2nc3ccccc3nc21` were -5.92% and -15%.
Taken in the same sequence, the figures for `COc1cc2c(cc1OC)C(c1ccccc1)N(C(=O)CCl)CC2` (stereo not drawn) were 98.3% and 92.4%.
`Oc1cccc2ccc(Nc3ccccn3)nc12`: the values for the activity in test [1] and in test [2] were 88.8% and 95.5%, respectively.
Take `Cc1cccc(-n2ncc3c(N4CCC(C)CC4)ncnc32)c1`: the activity in test [1] stood at 44.7%; in test [2] it was 34.7%.
With `Cc1ccc2nc(Cl)c(/C=N/Nc3ccc(C(=O)O)cc3)cc2c1`, the figures for the activity in test [1] and in test [2] were 90.2% and 86.4%, respectively.
Taken in the same sequence, the figures for `CCN(CC)c1ccc(C(=O)OCc2cc(=O)oc3cc(O)ccc23)cc1` were 83.8% and 96%.
The corresponding values for `CC(=O)Nc1ccc(NC(=O)CSc2nnc(NC(=O)c3ccccc3F)s2)cc1` are 69.5% and 63.9%.
